Source: PubChem BioAssay (NCATS)
Where “and” joins values, the source holds several entries; their conditions need not be identical. Equal entries are not always repeated. Inconclusive results are not listed. Entries that show only a call come without a potency. Unmarked numbers belong to inactive results. Calls of active or inactive are those of the source. Calls follow the shape of the dose curve; as a rule, active = well fitted inhibition curve with a large enough effect; inconclusive = small, poorly fitted or top-dose-only effect; inactive = flat fitted curve, though single readings scatter.

Key:
JCK = assay: qHTS profiling for inhibitors of Plasmodium falciparum proliferation (AID 504749); also: potency is read from the fitted curve at half-maximal effect; conditions: P. falciparum in erythrocytes, SYBR Green DNA, 72 h; series mostly up to 28.7 µM
How it was run: (§1)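 Infected RBCs, 0.3% parasitemia/2.5% Hct final; cpd 72 h, 37 C, 5% CO2; lysis buffer with saponin/triton/SYBR Green I, o/n RT dark; FI 485/535; norm. to artemisinin (0.29 uM) and DMSO.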

N140 = assay: as above; conditions: P. falciparum in erythrocytes, SYBR Green DNA, 72 h; series mostly up to 28.7 µM
How it was run: as §1

P93_24 = assay: as above; conditions: P. falciparum in erythrocytes, SYBR Green DNA, 72 h; series mostly up to 28.7 µM
How it was run: as §1

P94_40 = assay: as above; conditions: P. falciparum in erythrocytes, SYBR Green DNA, 72 h; series mostly up to 28.7 µM
How it was run: as §1

PAD = assay: as above; conditions: P. falciparum in erythrocytes, SYBR Green DNA, 72 h; series mostly up to 28.7 µM
How it was run: as §1

PC15 = assay: as above; conditions: P. falciparum in erythrocytes, SYBR Green DNA, 72 h; series mostly up to 28.7 µM
How it was run: as §1

PC26 = assay: as above; conditions: P. falciparum in erythrocytes, SYBR Green DNA, 72 h; series mostly up to 28.7 µM
How it was run: as §1

PC49 = assay: as above; conditions: P. falciparum in erythrocytes, SYBR Green DNA, 72 h; series mostly up to 28.7 µM
How it was run: as §1

SC27B = assay: as above; conditions: P. falciparum in erythrocytes, SYBR Green DNA, 72 h; series mostly up to 28.7 µM
How it was run: as §1

TAB109 = assay: as above; conditions: P. falciparum in erythrocytes, SYBR Green DNA, 72 h; series mostly up to 28.7 µM
How it was run: as §1

TAB113 = assay: as above; conditions: P. falciparum in erythrocytes, SYBR Green DNA, 72 h; series mostly up to 28.7 µM
How it was run: as §1

TAB165 = assay: as above; conditions: P. falciparum in erythrocytes, SYBR Green DNA, 72 h; series mostly up to 28.7 µM
How it was run: as §1

CRL-7250 = normal cell line; assay: Cytotoxic Profiling of Annotated Libraries Using Quantitative High-Throughput Screening (AID 1296008); conditions: Five cell lines viability, CellTiter-Glo ATP luminescence, 48-72 h; max response: active compounds read low
How it was run: (§2)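 Cytotoxicity was measured as CellTiter-Glo ATP luminescence, read after 10 min at room temperature. Compound treatment of the cells lasted 48 or 72 hr at 37 degrees Celsius in a qHTS format.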

HEK293 = assay: as above; conditions: Five cell lines viability, CellTiter-Glo ATP luminescence, 48-72 h; max response: active compounds read low
How it was run: as §2

HaCat [1] = assay: as above; conditions: Five cell lines viability, CellTiter-Glo ATP luminescence, 48-72 h; max response: active compounds read low
How it was run: as §2

KB-3-1 = assay: as above; conditions: Five cell lines viability, CellTiter-Glo ATP luminescence, 48-72 h; max response: active compounds read low
How it was run: as §2

NIH3T3 = assay: as above; conditions: Five cell lines viability, CellTiter-Glo ATP luminescence, 48-72 h; max response: active compounds read low
How it was run: as §2

HACAT [2] = assay: qHTS assay to identify novel small-molecules to repurpose for Merkel cell carcinoma treatment (AID 1296009); conditions: MCC and control cell lines, CellTiter-Glo viability, 72 h
How it was run: (§3)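 72 hr, 37 degree celsius; NPC 8-pt / MIPE 11-pt dose response; compound pinned in DMSO; CellTiter-Glo, 10 min RT, luminescence; normalized to no-cell and DMSO controls.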

HEK293T = assay: as above; conditions: MCC and control cell lines, CellTiter-Glo viability, 72 h; at 44.8 µM (top of the series) unless noted
How it was run: as §3

W2 = assay: qHTS profiling for inhibitors of Plasmodium falciparum proliferation (AID 504749); also: potency is read from the fitted curve at half-maximal effect; conditions: P. falciparum in erythrocytes, SYBR Green DNA, 72 h; series mostly up to 28.7 µM
How it was run: as §1

[3] = at 44.8 µM (top of the series) unless noted
Also: nearly all actives have a fitted effect of over 60% in size.

CCOC(=O)OC(C)OC1=C(C(=O)Nc2ccccn2)N(C)S(=O)(=O)c2ccccc21 (stereo not drawn)
Potency (JCK): inactive | Potency (N140): inactive | Potency (P93_24): inactive | Potency (P94_40): inactive | Potency (PAD): inactive | Potency (PC15): inactive | Potency (PC26): inactive | Potency (PC49): inactive | Potency (SC27B): inactive | Potency (TAB109): inactive | Potency (TAB113): inactive | Potency (TAB165): inactive | outcome (CRL-7250): inactive | outcome (HEK293): inactive | outcome (HaCat [1]): inactive | max response (KB-3-1): 2.11% | max response (NIH3T3): 3.47% | outcome (HACAT [2]; [3]): inactive | outcome (HEK293T): inactive

CC(=O)OCC(=O)[C@@]1(O)[C@H](C)C[C@H]2[C@@H]3CCC4=CC(=O)C=C[C@]4(C)[C@@]3(F)[C@@H](O)C[C@@]21C
max response (CRL-7250): 0.495% and 1.45% | max response (HEK293): -2.05% | outcome (HEK293): inactive | max response (HaCat [1]): -3.13% and -0.939% | max response (NIH3T3): 4.69% | outcome (NIH3T3): inactive | outcome (HEK293T): inactive

Cc1c(C(C)C)c(=O)n(-c2ccccc2)n1C
Potency (JCK): inactive | Potency (N140): inactive | Potency (P93_24): inactive | Potency (P94_40): inactive | Potency (PAD): inactive | Potency (PC15): inactive | Potency (PC26): inactive | Potency (PC49): inactive | Potency (SC27B): inactive | Potency (TAB109): inactive | Potency (TAB113): inactive | Potency (TAB165): inactive | Potency (W2): inactive | max response (CRL-7250): 0.671% | outcome (HEK293): inactive | outcome (HaCat [1]): inactive | max response (KB-3-1): -0.49% | max response (NIH3T3): 0.732% | outcome (HACAT [2]; [3]): inactive | outcome (HEK293T): inactive

O=C1c2ccccc2C(=O)C1c1ccccc1
Potency (JCK): inactive | Potency (N140): inactive | Potency (P93_24): inactive | Potency (P94_40): inactive | Potency (PAD): inactive | Potency (PC15): inactive | Potency (PC26): inactive | Potency (PC49): inactive | Potency (SC27B): inactive | Potency (TAB109): inactive | Potency (TAB113): inactive | Potency (TAB165): inactive | Potency (W2): inactive | max response (CRL-7250): -3.39% | outcome (HEK293): inactive | outcome (HaCat [1]): inactive | max response (KB-3-1): -18.6% | outcome (NIH3T3): inactive | outcome (HACAT [2]; [3]): inactive | outcome (HEK293T): inactive

CCC(C(=O)OCCN(CC)CC)c1ccccc1 (stereo not drawn)
Potency (JCK): inactive | Potency (N140): inactive | Potency (P93_24): inactive | Potency (P94_40): inactive | Potency (PAD): inactive | Potency (PC15): inactive | Potency (PC26): inactive | Potency (PC49): inactive | Potency (SC27B): inactive | Potency (TAB109): inactive | Potency (TAB113): inactive | Potency (TAB165): inactive | Potency (W2): 15.1 µM (active) | outcome (CRL-7250): inactive | max response (HEK293): 3.62% | outcome (HaCat [1]): inactive | max response (KB-3-1): -12.7% | max response (NIH3T3): -17.3% | outcome (HACAT [2]; [3]): inactive

C[C@]12C=CC(=O)C=C1[C@@H](F)C[C@@H]1[C@@H]2[C@@H](O)C[C@@]2(C)[C@H]1CC[C@]2(O)C(=O)CO
max response (CRL-7250): 1.95% | max response (HEK293): -9.41% | max response (HaCat [1]): -4.4% | max response (KB-3-1): 8% and -2.32% | max response (NIH3T3): -3.51%

Cc1onc(-c2c(Cl)cccc2Cl)c1C(=O)N[C@@H]1C(=O)N2[C@@H]1SC(C)(C)[C@@H]2C(=O)O
max response (CRL-7250): -3.36% and -1.59% | max response (HEK293): -5.63% | outcome (HEK293): inactive | max response (HaCat [1]): -4.29% | max response (KB-3-1): -7.64% and 7.08% | max response (NIH3T3): -14.9% and -2.17% | outcome (HEK293T): inactive

CCCCS(=O)(=O)N[C@@H](Cc1ccc(OCCCCC2CCNCC2)cc1)C(=O)O
max response (CRL-7250): -2.86% and 2.79% | max response (HEK293): -5.53% and -1.56% | max response (HaCat [1]): -0.76% | outcome (HaCat [1]): inactive | max response (KB-3-1): -7.62% | outcome (KB-3-1): inactive | max response (NIH3T3): -1.76% | outcome (NIH3T3): inactive | outcome (HACAT [2]; [3]): inactive

COc1ccc(C2C(=O)c3ccccc3C2=O)cc1
Potency (JCK): inactive | Potency (N140): inactive | Potency (P93_24): inactive | Potency (P94_40): inactive | Potency (PAD): inactive | Potency (PC15): inactive | Potency (PC26): inactive | Potency (PC49): inactive | Potency (SC27B): inactive | Potency (TAB109): inactive | Potency (TAB113): inactive | Potency (TAB165): inactive | Potency (W2): inactive | max response (CRL-7250): -6.18% | max response (HEK293): -6.61% | outcome (HaCat [1]): inactive | max response (KB-3-1): 1.39% | outcome (NIH3T3): inactive | outcome (HACAT [2]; [3]): inactive

Cc1cc(O)c(C(C)C)cc1Cl
Potency (JCK): inactive | Potency (N140): inactive | Potency (P93_24): inactive | Potency (P94_40): inactive | Potency (PAD): inactive | Potency (PC15): inactive | Potency (PC26): inactive | Potency (PC49): inactive | Potency (SC27B): inactive | Potency (TAB109): inactive | Potency (TAB113): inactive | max response (CRL-7250): -3.05% | outcome (HEK293): inactive | outcome (HaCat [1]): inactive | max response (KB-3-1): 1.71% | max response (NIH3T3): 2.6% | outcome (HACAT [2]; [3]): inactive | outcome (HEK293T): inactive

COc1c2occc2c(OC)c2c(=O)cc(C)oc12
Potency (JCK): inactive | Potency (N140): inactive | Potency (P93_24): inactive | Potency (P94_40): inactive | Potency (PAD): inactive | Potency (PC15): inactive | Potency (PC26): inactive | Potency (PC49): inactive | Potency (SC27B): inactive | Potency (TAB109): inactive | Potency (TAB113): inactive | Potency (TAB165): inactive | Potency (W2): inactive | outcome (CRL-7250): inactive | max response (HEK293): -0.27% | outcome (HaCat [1]): inactive | max response (KB-3-1): 9.91% | max response (NIH3T3): -9.5% | outcome (HACAT [2]; [3]): inactive

Cc1nc2n(c(=O)c1CCN1CCC(c3noc4cc(F)ccc34)CC1)CCC[C@H]2O
max response (CRL-7250): -3.73% | outcome (CRL-7250): inactive | max response (HEK293): -1.89% | outcome (HEK293): inactive | outcome (HaCat [1]): inactive | max response (KB-3-1): -12.7% and -2.14% | max response (NIH3T3): 1.23% | outcome (NIH3T3): inactive | outcome (HACAT [2]; at 17.4 µM (top of the series)): inactive | outcome (HACAT [2]; at 44.8 µM (top of the series)): inactive | outcome (HEK293T): inactive
